Of roughly 8,800 targets only a part is listed; those with a hit were picked by preference. About 0.5% of all pairs of compound and target were hits.
What was measured:
Test in all cases: log2 fold change, soluble protein after heating vs DMSO (PISA); higher = thermal stabilisation; K562 lysate, 10 uM; active = over 0.2 and 3.5 SD of the protein, either way, in both replicates (recomputed)
ibrutinib = compound: C=CC(=O)N1CCC[C@@H](n2nc(-c3ccc(Oc4ccccc4)cc3)c3c(N)ncnc32)C1 [ibrutinib]
Method in brief: (§1)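 Dounce homogenisation of K562 pellets in PBS pH 7.4 with 1 mM MgCl2 produced a crude extract, used at 1 mg/mL protein. Exposure to 10 μM compound lasted 30 min, and aliquots were then heated for 3 min across 48°C-58°C, pooled and brought to 0.5% NP-40 at 4°C. The supernatant after 21,000xg for 90 min was quantified by TMTpro 16plex LC-MS/MS with channel sums equalised. Duplicate values are given as log-two fold change in thermal stability relative to solvent controls.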

[1] = compound: CC(=O)c1cnc2ccc(-c3cc(Cl)c(O)c(Cl)c3)nc2c1N[C@H]1CC[C@H](CN(C)C)CC1
Method in brief: as §1

ralimetinib = compound: CC(C)(C)Cn1c(N)nc2ccc(-c3[nH]c(C(C)(C)C)nc3-c3ccc(F)cc3)nc21 [ralimetinib]
Method in brief: as §1

[2] = compound: CC(C)(O)CC(=O)NCCn1ccc2ncnc(Nc3ccc(Oc4cccc(C(F)(F)F)c4)c(Cl)c3)c21
Method in brief: as §1

[3] = compound: CC(C)C1=C2N=C(C=C(N2N=C1)NCC3=CC=CC=C3)NCCCCCCN
Method in brief: as §1

[4] = compound: CC1=C(C(CC(=O)N1)C2=CC=C(C=C2)C(F)(F)F)C(=O)NC3=C(C=C4C(=C3)C=NN4)F
Method in brief: as §1

[5] = compound: CC1=C(C2=C(C=C1)C(=O)C3=CC=CC=C3N2CCCN)C
Method in brief: as §1

[6] = compound: CC1=C(C=C(C=C1)NC(=O)C2=CC(=CC=C2)C(C)(C)C#N)NC3=CC4=C(C=C3)N=CN(C4=O)C
Method in brief: as §1

[7] = compound: CC1=C(C=C(C=C1)NC(=O)C2=CC(=CC=C2)N(C)C)NC(=O)C3=CC=C(C=C3)O
Method in brief: as §1

[8] = compound: CC1=CC=C(C=C1)SC2=C3C=C(SC3=CN=C2)C(=O)N
Method in brief: as §1

Measured: log2 fold change

GBF1 (UniProt Q92538)
UniProt Q92538, sequence (Q92538 whole entry, looked up): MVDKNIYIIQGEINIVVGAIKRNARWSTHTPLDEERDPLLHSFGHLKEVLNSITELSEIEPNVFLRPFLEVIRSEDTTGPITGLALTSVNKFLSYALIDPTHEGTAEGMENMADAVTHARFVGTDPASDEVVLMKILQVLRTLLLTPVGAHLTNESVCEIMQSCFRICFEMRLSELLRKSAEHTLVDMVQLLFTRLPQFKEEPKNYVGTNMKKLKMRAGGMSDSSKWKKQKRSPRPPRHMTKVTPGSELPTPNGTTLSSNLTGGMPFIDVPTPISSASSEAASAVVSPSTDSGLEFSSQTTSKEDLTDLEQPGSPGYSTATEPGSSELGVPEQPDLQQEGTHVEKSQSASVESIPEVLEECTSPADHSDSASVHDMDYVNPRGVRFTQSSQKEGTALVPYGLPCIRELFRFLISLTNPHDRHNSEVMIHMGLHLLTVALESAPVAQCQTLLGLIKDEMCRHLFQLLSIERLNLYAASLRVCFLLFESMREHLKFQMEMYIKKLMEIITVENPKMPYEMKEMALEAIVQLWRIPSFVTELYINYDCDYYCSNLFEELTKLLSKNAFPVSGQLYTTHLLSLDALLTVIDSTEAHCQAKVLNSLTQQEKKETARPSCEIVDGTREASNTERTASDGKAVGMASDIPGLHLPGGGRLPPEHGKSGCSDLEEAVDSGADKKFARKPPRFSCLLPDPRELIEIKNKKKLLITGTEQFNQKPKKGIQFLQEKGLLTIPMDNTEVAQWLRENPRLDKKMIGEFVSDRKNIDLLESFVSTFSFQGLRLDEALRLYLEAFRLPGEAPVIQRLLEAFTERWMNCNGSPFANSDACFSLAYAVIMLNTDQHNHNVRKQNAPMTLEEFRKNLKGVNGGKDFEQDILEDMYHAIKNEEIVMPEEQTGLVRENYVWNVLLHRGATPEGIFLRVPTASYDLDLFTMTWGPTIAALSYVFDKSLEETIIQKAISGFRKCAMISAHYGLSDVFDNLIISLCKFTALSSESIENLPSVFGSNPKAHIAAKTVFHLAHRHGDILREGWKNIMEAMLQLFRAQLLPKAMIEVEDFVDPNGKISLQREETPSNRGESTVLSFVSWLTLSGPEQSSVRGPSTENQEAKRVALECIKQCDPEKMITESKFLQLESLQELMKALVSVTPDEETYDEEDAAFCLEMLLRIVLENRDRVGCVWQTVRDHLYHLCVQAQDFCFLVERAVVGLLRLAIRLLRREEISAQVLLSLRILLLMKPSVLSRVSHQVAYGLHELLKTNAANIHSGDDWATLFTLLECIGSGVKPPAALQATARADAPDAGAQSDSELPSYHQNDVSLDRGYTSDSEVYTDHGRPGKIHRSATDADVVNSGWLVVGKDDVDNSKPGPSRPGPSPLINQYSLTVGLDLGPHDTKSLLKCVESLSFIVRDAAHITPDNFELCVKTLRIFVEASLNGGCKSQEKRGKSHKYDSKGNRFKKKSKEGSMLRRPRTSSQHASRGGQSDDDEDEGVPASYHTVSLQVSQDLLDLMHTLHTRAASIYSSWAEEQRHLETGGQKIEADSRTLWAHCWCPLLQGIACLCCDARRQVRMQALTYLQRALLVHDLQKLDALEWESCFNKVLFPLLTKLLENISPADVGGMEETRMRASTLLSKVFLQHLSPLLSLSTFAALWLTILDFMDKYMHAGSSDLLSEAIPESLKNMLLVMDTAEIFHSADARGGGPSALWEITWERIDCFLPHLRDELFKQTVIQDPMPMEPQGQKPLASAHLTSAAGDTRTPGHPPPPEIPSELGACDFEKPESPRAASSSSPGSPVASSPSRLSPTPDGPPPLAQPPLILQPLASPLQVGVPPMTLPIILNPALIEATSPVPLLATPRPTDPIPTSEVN
inactive: ibrutinib 0.007 | [1] -0.001 | ralimetinib 0.051 | [2] -0.03 | [3] -0.011 | [4] -0.003 | [5] -0.011 | [6] -0.015 | [7] 0.017 | [8] 0.012

FAM118A (UniProt Q9NWS6)
inactive: ibrutinib -0.024 | [1] 0.01 | ralimetinib 0.041 | [2] -0.052 | [3] -0.01 | [4] -0.004 | [5] -0.052 | [6] 0.015 | [7] 0.014 | [8] -0.004

EIF2B3 (UniProt Q9NR50)
inactive: ibrutinib 0.007 | [1] 0.02 | ralimetinib 0.011 | [2] 0.005 | [3] 0.004 | [4] -0.004 | [5] -0.007 | [6] 0.043 | [7] 0.021 | [8] -0.004

DUS2 (UniProt Q9NX74)
inactive: ibrutinib 0.071 | [1] -0.036 | ralimetinib 0.026 | [2] 0.097 | [3] -0.003 | [4] -0.056 | [5] -0.029 | [6] -0.004 | [7] 0.091 | [8] 0.01

GCLM (UniProt P48507)
inactive: ibrutinib 0.006 | [1] -0.009 | ralimetinib 0.01 | [2] -0.047 | [3] -0.028 | [4] 0.006 | [5] -0.007 | [6] 0.024 | [7] -0.026 | [8] -0.006

FADS1, A0A0A0MR51
inactive: ibrutinib 0.011 | [1] 0.178 | ralimetinib 0.094 | [2] 0.094 | [3] -0.003 | [4] -0.032 | [5] 0.002 | [6] 0.113 | [7] -0.08 | [8] -0.115

GATAD2A isoform 3 (UniProt Q86YP4)
inactive: ibrutinib 0.017 | [1] 0.008 | ralimetinib 0.023 | [2] 0.01 | [3] 0.012 | [4] -0.004 | [5] 0.005 | [6] 0.01 | [7] 0.016 | [8] -0.005

ENO1, A0A2R8YEM5
inactive: ibrutinib -0.013 | [1] 0.008 | ralimetinib -0.012 | [2] -0.016 | [3] -0.024 | [4] -0.032 | [5] 0.001 | [6] 0.012 | [7] -0.044 | [8] 0.014

ENY2 (UniProt Q9NPA8)
UniProt Q9NPA8, sequence (Q9NPA8 whole entry, looked up): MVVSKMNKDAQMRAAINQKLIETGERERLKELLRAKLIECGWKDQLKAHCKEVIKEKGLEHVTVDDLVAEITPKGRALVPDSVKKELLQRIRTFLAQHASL
inactive: ibrutinib 0.161 | [1] 0.038 | ralimetinib -0.021 | [2] 0.057 | [3] 0 | [4] -0.069 | [5] 0.066 | [6] 0.075 | [7] -0.052 | [8] 0.035

FIBP (UniProt O43427)
UniProt O43427, sequence (O43427 whole entry, looked up): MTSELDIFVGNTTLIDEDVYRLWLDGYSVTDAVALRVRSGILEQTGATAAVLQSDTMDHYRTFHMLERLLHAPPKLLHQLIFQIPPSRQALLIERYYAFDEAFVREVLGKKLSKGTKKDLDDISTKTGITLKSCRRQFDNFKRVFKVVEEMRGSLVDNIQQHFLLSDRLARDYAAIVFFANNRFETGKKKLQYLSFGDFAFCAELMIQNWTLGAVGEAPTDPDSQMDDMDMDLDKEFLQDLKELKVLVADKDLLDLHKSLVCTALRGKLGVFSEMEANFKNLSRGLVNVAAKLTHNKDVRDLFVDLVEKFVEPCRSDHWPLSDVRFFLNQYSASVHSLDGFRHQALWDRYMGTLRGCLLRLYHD
inactive: ibrutinib 0.015 | [1] 0.02 | ralimetinib 0.032 | [2] -0.026 | [3] 0.028 | [4] 0.057 | [5] 0.036 | [6] 0.01 | [7] 0.024 | [8] 0.011

FANCI (UniProt Q9NVI1)
inactive: ibrutinib -0.024 | [1] 0.022 | ralimetinib 0.02 | [2] -0.024 | [3] -0.038 | [4] -0.021 | [5] 0.026 | [6] 0.002 | [7] 0.033 | [8] 0.014

GAMT (UniProt Q14353)
inactive: ibrutinib 0.029 | [1] -0.008 | ralimetinib 0.019 | [2] 0.013 | [3] -0.041 | [4] 0.071 | [5] -0.009 | [6] -0.003 | [7] -0.003 | [8] 0.005

EHHADH (UniProt Q08426)
inactive: ibrutinib 0.059 | [1] -0.023 | ralimetinib 0.021 | [2] -0.084 | [3] -0.016 | [4] -0.003 | [5] 0.128 | [6] -0.027 | [7] 0.031 | [8] 0.008

EXOC1 (UniProt Q9NV70)
UniProt Q9NV70, sequence (Q9NV70 whole entry, looked up): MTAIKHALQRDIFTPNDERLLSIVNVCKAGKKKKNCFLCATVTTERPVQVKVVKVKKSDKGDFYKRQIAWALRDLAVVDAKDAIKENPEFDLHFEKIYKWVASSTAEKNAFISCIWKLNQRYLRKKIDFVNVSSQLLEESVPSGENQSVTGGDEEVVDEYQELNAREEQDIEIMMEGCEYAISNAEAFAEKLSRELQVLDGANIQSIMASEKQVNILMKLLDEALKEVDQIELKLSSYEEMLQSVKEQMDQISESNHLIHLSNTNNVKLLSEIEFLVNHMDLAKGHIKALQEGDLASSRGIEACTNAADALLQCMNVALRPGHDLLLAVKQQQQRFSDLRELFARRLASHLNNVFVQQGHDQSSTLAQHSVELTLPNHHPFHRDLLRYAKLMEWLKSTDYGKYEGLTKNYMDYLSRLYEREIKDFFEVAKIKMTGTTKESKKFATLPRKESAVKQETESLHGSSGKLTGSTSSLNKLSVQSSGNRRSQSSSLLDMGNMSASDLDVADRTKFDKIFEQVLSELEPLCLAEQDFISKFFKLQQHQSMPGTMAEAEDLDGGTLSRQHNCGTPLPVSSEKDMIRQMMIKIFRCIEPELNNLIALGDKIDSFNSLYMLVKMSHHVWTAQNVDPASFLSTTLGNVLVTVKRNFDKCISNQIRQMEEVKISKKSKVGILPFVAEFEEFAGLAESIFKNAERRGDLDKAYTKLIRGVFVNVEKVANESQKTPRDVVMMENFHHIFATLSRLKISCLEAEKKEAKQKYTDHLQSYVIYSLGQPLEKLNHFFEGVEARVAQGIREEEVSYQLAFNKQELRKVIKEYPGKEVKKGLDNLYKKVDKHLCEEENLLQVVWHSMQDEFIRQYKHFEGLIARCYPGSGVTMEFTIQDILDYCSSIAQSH
inactive: ibrutinib -0.043 | [1] 0.012 | ralimetinib 0.04 | [2] -0.004 | [3] -0.023 | [4] -0.022 | [5] 0.016 | [6] -0.026 | [7] 0.032 | [8] -0.011

EPB41 (UniProt P11171)
inactive: ibrutinib 0.01 | [1] 0.026 | ralimetinib 0.009 | [2] 0.012 | [3] -0.003 | [4] -0.001 | [5] 0.018 | [6] -0.023 | [7] 0.01 | [8] 0.044

EEF1AKNMT (UniProt Q8N6R0)
inactive: ibrutinib -0.016 | [1] 0.017 | ralimetinib 0.096 | [2] 0.023 | [3] 0.017 | [4] -0.003 | [5] -0.024 | [6] 0.002 | [7] -0.021 | [8] 0.002

DST (UniProt Q03001)
inactive: ibrutinib 0.007 | [1] -0.031 | ralimetinib -0.034 | [2] -0.098 | [3] 0.021 | [4] -0.052 | [5] -0.054 | [6] 0.049 | [7] 0.063 | [8] -0.046

EEF1A1, A0A087WVQ9
inactive: ibrutinib 0.085 | [1] 0.019 | ralimetinib -0.006 | [2] 0.019 | [3] -0.007 | [4] 0.091 | [5] 0 | [6] -0.023 | [7] -0.006 | [8] 0.004

FARSA (UniProt Q9Y285)
UniProt Q9Y285, sequence (Q9Y285 whole entry, looked up): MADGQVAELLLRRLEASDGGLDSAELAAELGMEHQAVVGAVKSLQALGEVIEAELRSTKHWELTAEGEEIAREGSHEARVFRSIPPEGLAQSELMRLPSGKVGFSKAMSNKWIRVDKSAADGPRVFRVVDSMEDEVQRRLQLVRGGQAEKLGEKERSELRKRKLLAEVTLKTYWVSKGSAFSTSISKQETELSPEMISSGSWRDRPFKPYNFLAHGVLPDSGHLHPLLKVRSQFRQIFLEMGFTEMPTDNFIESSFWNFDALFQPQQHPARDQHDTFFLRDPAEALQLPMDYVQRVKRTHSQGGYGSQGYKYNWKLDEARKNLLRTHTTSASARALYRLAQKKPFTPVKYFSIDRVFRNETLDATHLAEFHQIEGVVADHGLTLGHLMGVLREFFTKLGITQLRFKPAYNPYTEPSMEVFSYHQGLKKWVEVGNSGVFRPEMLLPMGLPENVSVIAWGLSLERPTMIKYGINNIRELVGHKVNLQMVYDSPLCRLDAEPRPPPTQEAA
inactive: ibrutinib -0.006 | [1] -0.02 | ralimetinib 0.048 | [2] 0.025 | [3] 0.06 | [4] -0.014 | [5] -0.063 | [6] 0.055 | [7] 0 | [8] 0.006

EIF2D (UniProt P41214)
inactive: ibrutinib 0.011 | [1] -0.017 | ralimetinib 0.018 | [2] 0.026 | [3] 0.03 | [4] -0.005 | [5] -0.03 | [6] -0.004 | [7] 0.016 | [8] 0.01

FADS3 (UniProt Q9Y5Q0)
UniProt Q9Y5Q0, sequence (Q9Y5Q0 whole entry, looked up): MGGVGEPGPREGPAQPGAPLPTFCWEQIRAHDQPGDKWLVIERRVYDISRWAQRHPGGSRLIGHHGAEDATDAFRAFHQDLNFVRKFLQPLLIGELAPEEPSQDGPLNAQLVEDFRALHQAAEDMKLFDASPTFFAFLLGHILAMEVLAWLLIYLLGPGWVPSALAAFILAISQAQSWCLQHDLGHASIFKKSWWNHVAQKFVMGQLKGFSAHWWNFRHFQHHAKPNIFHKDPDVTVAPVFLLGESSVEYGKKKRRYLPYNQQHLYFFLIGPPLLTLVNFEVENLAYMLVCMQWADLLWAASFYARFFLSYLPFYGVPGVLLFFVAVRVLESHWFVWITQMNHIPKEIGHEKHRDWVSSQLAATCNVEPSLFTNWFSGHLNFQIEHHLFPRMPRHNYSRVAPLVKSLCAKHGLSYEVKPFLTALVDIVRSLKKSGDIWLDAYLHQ
inactive: ibrutinib 0.11 | [1] -0.02 | ralimetinib -0.123 | [2] 0.075 | [3] -0.051 | [4] 0.074 | [5] -0.49 | [6] 0.015 | [7] 0.017 | [8] -0.017

ERLIN1 (UniProt O75477)
inactive: ibrutinib 0.005 | [1] 0.034 | ralimetinib -0.011 | [2] 0.038 | [3] -0.007 | [4] 0.044 | [5] 0.005 | [6] -0.052 | [7] -0.008 | [8] 0.012

ECI2 (UniProt O75521)
UniProt O75521, sequence (O75521 whole entry, looked up): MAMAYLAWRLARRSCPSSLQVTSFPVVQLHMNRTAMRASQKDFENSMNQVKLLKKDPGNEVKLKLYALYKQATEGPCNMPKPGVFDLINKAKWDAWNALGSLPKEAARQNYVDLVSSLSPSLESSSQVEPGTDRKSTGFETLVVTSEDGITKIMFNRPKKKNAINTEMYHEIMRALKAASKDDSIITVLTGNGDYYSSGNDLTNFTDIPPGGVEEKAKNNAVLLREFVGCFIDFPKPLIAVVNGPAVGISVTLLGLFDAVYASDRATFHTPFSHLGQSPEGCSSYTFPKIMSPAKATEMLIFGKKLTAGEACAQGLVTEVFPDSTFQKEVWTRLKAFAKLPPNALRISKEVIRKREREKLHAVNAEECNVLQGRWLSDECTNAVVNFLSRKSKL
inactive: ibrutinib 0.01 | [1] -0.027 | ralimetinib -0.033 | [2] -0.049 | [3] -0.015 | [4] -0.013 | [5] -0.008 | [6] 0.013 | [7] 0.007 | [8] 0

FARSB (UniProt Q9NSD9)
inactive: ibrutinib 0.021 | [1] -0.013 | ralimetinib -0.006 | [2] 0.016 | [3] 0.004 | [4] -0.023 | [5] 0.007 | [6] 0.033 | [7] 0.008 | [8] 0.03

EHD2 (UniProt Q9NZN4)
inactive: ibrutinib -0.004 | [1] 0.035 | ralimetinib 0.054 | [2] -0.027 | [3] -0.005 | [4] 0.066 | [5] 0.063 | [6] 0.019 | [7] 0.059 | [8] 0.017

EAPP (UniProt Q56P03)
inactive: ibrutinib -0.105 | [1] 0.025 | ralimetinib -0.1 | [2] -0.059 | [3] -0.035 | [4] 0.037 | [5] -0.037 | [6] -0.015 | [7] 0.052 | [8] -0.042

ERI1 (UniProt Q8IV48)
inactive: ibrutinib -0.037 | [1] 0.022 | ralimetinib -0.035 | [2] 0.085 | [3] 0.084 | [4] -0.05 | [5] 0 | [6] -0.033 | [7] 0.411 | [8] 0.012

FAM98A (UniProt Q8NCA5)
inactive: ibrutinib -0.033 | [1] -0.019 | ralimetinib 0.046 | [2] 0.008 | [3] 0.014 | [4] 0.04 | [5] -0.045 | [6] 0.008 | [7] 0.035 | [8] 0.029

FBXO9 (UniProt Q9UK97)
inactive: ibrutinib 0.006 | [1] -0.014 | ralimetinib -0.046 | [2] 0.077 | [3] -0.09 | [4] 0.009 | [5] 0.019 | [6] 0.017 | [7] 0.047 | [8] 0.026

EEF1A1P5 (UniProt Q5VTE0)
inactive: ibrutinib -0.01 | [1] -0.007 | ralimetinib 0.001 | [2] -0.014 | [3] 0.032 | [4] 0.008 | [5] 0.019 | [6] -0.006 | [7] 0.012 | [8] -0.011

FBXO22 (UniProt Q8NEZ5)
UniProt Q8NEZ5, sequence (Q8NEZ5 whole entry, looked up): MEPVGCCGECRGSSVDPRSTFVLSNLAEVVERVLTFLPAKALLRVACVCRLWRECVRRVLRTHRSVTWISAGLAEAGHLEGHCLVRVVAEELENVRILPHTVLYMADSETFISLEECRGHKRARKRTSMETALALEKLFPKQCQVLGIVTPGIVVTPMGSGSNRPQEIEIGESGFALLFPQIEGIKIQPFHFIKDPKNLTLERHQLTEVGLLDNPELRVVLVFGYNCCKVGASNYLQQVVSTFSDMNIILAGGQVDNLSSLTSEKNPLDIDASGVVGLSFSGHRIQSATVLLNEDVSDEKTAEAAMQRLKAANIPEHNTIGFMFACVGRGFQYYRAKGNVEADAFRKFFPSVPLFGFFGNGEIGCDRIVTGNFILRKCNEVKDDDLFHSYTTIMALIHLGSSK
inactive: ibrutinib -0.03 | [1] 0.017 | ralimetinib 0.003 | [2] -0.06 | [3] -0.078 | [4] -0.026 | [5] -0.006 | [6] 0.016 | [7] 0 | [8] -0.014

ENSA isoform 3 (UniProt O43768)
inactive: ibrutinib 0.042 | [1] 0.015 | ralimetinib -0.019 | [2] 0.02 | [3] -0.013 | [4] -0.016 | [5] 0.039 | [6] -0.042 | [7] -0.057 | [8] -0.01

EXOC5 (UniProt O00471)
inactive: ibrutinib -0.015 | [1] 0.012 | ralimetinib 0.04 | [2] -0.003 | [3] -0.016 | [4] 0.008 | [5] 0.003 | [6] -0.024 | [7] 0.041 | [8] -0.013
